Screens deposited in PubChem by National Center for Advancing Translational Sciences (NCATS).
RORg inh – blocks mouse ROR gamma transcriptional activity; P51450; Drosophila S2 Gal4-RORgamma UAS-luciferase reporter, 20 h; Potency, µM (top dose mostly 53.6 µM), for inactives: top-dose activity change, negative = inhibition, most hits filed as inhibitors; 310,000 compounds, 5.4% hits; further: potency means the concentration at half of the fitted maximal effect; nearly all actives have a fitted effect of over 60% in size
Target sequence (P51450 whole entry, looked up, the tested form may be a part): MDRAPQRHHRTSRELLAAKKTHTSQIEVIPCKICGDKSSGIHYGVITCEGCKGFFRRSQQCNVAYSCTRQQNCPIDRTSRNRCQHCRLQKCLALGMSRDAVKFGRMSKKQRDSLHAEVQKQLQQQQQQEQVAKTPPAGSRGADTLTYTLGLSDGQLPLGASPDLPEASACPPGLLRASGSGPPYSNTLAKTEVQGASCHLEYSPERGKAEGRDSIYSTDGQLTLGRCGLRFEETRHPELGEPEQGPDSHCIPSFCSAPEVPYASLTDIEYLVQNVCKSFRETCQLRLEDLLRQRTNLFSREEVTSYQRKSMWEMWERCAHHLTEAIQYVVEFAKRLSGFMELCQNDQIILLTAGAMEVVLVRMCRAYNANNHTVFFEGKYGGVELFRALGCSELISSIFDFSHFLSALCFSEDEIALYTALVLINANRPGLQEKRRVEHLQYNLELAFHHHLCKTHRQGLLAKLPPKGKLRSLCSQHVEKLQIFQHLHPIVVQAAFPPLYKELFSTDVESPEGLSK
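A Gal4/UAS one-hybrid system in insect cells: metallothionein-promoter Gal4–ROR gamma fusion plus Photinus luciferase reporter. Copper sulfate 700 uM final, 20 hr ambient incubation, luminescent detection after 10 min with reagent.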
IL-1B inflam inh – inhibitors of inflammasome signaling (IL-1 beta secretion); activity change, % at 57.5 µM; 360,000 compounds, 4.7% hits; THP-1 LPS/ATP IL-1B secretion, AlphaLISA, 16 h; hits give low values; in the data active means activity change below about -50%; inconclusive means mostly about -30% to -49%
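Secreted IL-1B measured by AlphaLISA bead assay after 16 h compound exposure of THP-1 cells; compounds (final up to 57.5 uM) added 1 h before LPS (250 ng/mL) and ATP (1.25 mM) stimulation; lower signal means less secretion.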
LDHA block – inhibitors of human lactate dehydrogenase A; 480,000 compounds, 0.15% hits; P00338; activity change, % (values are at about 110 or 230 µM); purified LDHA, NADH/diaphorase-resazurin fluorescence; hits give low values; in the data active means activity change below about -30%; inconclusive means mostly about -25% to -30%;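 further: plate controls were DMSO wells for no effect and wells without enzyme for full effect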
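LDH5 2 nM; NADH 0.06 mM, pyruvate 0.2 mM; 200 mM Tris pH 7.4, EDTA, Tween-20; 5 min RT. Detection: diaphorase 0.133 mg/mL + resazurin 37 µM, fluorescence ex540/em590 at 0 and 20 min; normalized to enzyme-free and DMSO wells.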
VP16 counter – Gal4-VP16 reporter inhibition counter-screen | Drosophila S2 Gal4-VP16 UAS-luciferase, luminescence, 20 h | 310,000 compounds, 3.5% hits | Potency, µM (highest dose often 53.6 µM), for inactives: at the highest dose activity, negative = inhibition, hits mostly inhibitors;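 further: Gal4-VP16 expression switched on by copper sulfate through the metallothionein promoter; potency means the concentration at half of the fitted maximal effect; nearly all actives have a fitted effect of over 50% in size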
TDP1 cell noCPT – qHTS for Inhibitors of human tyrosyl-DNA phosphodiesterase 1 (TDP1): qHTS in cells in absence of CPT; Potency, µM (top dose mostly 46.2 µM), for inactives: top-dose activity change, negative = growth inhibition, hits mostly inhibitors; AID 686978, 2013; 420,000 compounds, 15% hits; DT40 Tdp1-/- hTDP1 cells, no CPT, ATP luminescence, 48 h; further: potency means the concentration at half of the fitted maximal effect; nearly all actives have a fitted effect of over 55% in size
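Chicken DT40 Tdp1-/- cells complemented with human TDP1, screened without camptothecin (DMSO vehicle only), 400 cells/well. Compounds pin-transferred, cells incubated at 37 °C for at least 48 hr. Growth read as ATP-dependent luminescence (CellTiter-Glo, 30 min at RT).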
TDP1 cell CPT – DT40-hTDP1 cell growth loss with CPT | 420,000 compounds, 12% hits | chicken DT40 Tdp1-/-;hTDP1 cells + 20 nM CPT, ATP luminescence, 48 h | Potency, µM (top dose mostly 46.2 µM), inactives show at the top dose activity change, negative = growth inhibition, usual class: inhibitors | AID 686979; further: potency means the concentration at half of the fitted maximal effect; nearly all actives have a fitted effect of over 55% in size
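Chicken DT40 Tdp1-/- cells complemented with human TDP1, 400 cells/well, exposed to compounds plus 20 nM camptothecin for at least 48 h at 37 C; viability read as ATP content by CellTiter-Glo luminescence.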
An asterisk follows results filed as active; [ ] = remark or other dose. Rows were chosen to be rich in hits. Some 18% of all compounds tested hit in one or more screens of this group. Unless noted, the call rests on the fitted dose curve; in most records, active means well fitted curve in the direction sought with a large enough effect; inconclusive means small, poorly fitted or top-dose-only effect, or another doubt; inactive means no such curve, though single readings can be large; an effect the other way counts as inactive or inconclusive. Unless noted, on the % scale 0 is the no-effect control and ±100 the full control effect.

What do the screens show for `CC(C)(C)N(Cc1ccccc1)C(=O)COC(=O)C1CCN(c2ccc(C(F)(F)F)cn2)CC1`?
IL-1B inflam inh: 2; LDHA block: 1; TDP1 cell noCPT: 15µM*; TDP1 cell CPT: inconclusive

Results for C[N+](C)(C)CC#CCCCCC#CC[N+](C)(C)C ?
LDHA block: 0

How did O=C(NC1CCCC1)c1cccc2c1C(=O)c1ccc(/C=C/c3ccccc3)cc1S2(=O)=O do in these assays?
IL-1B inflam inh: 33; LDHA block: -5; TDP1 cell noCPT: 18µM*; TDP1 cell CPT: inconclusive

Results for O=C(CCS(=O)(=O)c1ccc(F)cc1)Nc1ccccc1-c1ccccc1 ?
LDHA block: -1

What do the screens show for `Cc1ccc(/C=C2\CCc3ccccc3C2=O)cc1`?
LDHA block: 4

Results for COc1ccccc1NC(=O)C1CCCN(S(=O)(=O)c2ccc3c(c2)CC(C)N3C(C)=O)C1 (stereo unspecified) ?
RORg inh: -2%; IL-1B inflam inh: 1; LDHA block: -16; VP16 counter: -13%; TDP1 cell noCPT: 7.3µM*; TDP1 cell CPT: inconclusive

How did Cc1[nH]n(-c2ccc(F)cc2)c(=O)c1CCC(=O)Nc1ccc(C#N)cc1 do in these assays?
LDHA block: -30*

How did COc1ccccc1CNC(=O)C1CCN(Cc2nc(-c3ccc(OC)c(OC)c3)oc2C)CC1 do in these assays?
LDHA block: -2; TDP1 cell noCPT: inconclusive; TDP1 cell CPT: -13%

Results for CCOc1ccc(Cl)cc1-c1cc(C(=O)NCc2ccccc2OC)[nH]n1 ?
IL-1B inflam inh: 0; LDHA block: -7; TDP1 cell noCPT: 18µM*; TDP1 cell CPT: inconclusive

How did C/C(c1cccs1)=[N+](\[O-])C(C)/C(=N/O)c1ccco1 (stereo unspecified) do in these assays?
LDHA block: -16

How did Cc1ccc(S(=O)(=O)c2nnn(CC(=O)Nc3ccccc3C)c2N)cc1C do in these assays?
LDHA block: -2; TDP1 cell noCPT: 15µM*; TDP1 cell CPT: inconclusive

How did CC1CCN(S(=O)(=O)c2ccc(-c3nc(C#N)c(NCCN4CCOCC4)o3)cc2)CC1 do in these assays?
LDHA block: 4

How did Cc1ccc(NC(=O)CCC2CCCCC2)cc1 do in these assays?
LDHA block: 0

How did COC(=O)Nc1ccc2c(c1)N(C(=O)CCN1CCN3CCCC3C1)c1ccccc1S2 (stereo unspecified) do in these assays?
RORg inh: 2%; IL-1B inflam inh: -25; LDHA block: -2; VP16 counter: 10%; TDP1 cell noCPT: inconclusive; TDP1 cell CPT: 13µM*

How did O=C(/C=C/c1ccccc1)NC(NC(=S)Nc1cccc2cccnc12)C(Cl)(Cl)Cl (stereo unspecified) do in these assays?
RORg inh: -6%; VP16 counter: -8%

How did CSCCCNC(=S)NCc1ccccn1 do in these assays?
LDHA block: -5

What do the screens show for `Cc1c(CC(=O)N2CCN(c3ccccc3)CC2)c(=O)oc2c(C)c(O)ccc12`?
LDHA block: 1

What do the screens show for `O=C(NCCCc1nc2ccccc2n1CCCCOc1ccccc1)C1CCCCC1`?
LDHA block: 2; TDP1 cell noCPT: 13µM*; TDP1 cell CPT: inconclusive

What do the screens show for `CCN(C(=O)c1cn(-c2ccc(OC)cc2)c(=O)c2ccccc12)c1cccc(Cl)c1`?
LDHA block: -6; TDP1 cell noCPT: 16µM*; TDP1 cell CPT: 16µM*

What do the screens show for `O=C(Nc1ccccc1)NC1CCCCCCC1`?
IL-1B inflam inh: inconclusive; LDHA block: 1; TDP1 cell noCPT: 29µM*; TDP1 cell CPT: inconclusive

What do the screens show for `Cn1c(N)c(-c2nc3cccnc3n2C)sc1=S`?
RORg inh: -7%; IL-1B inflam inh: 15; LDHA block: -3; VP16 counter: 4%; TDP1 cell noCPT: -24%; TDP1 cell CPT: -5%

Results for CCCCc1nc(NCCN2CCOCC2)c(C#N)c2c1CCCC2 ?
LDHA block: 5

How did CC1=C(C)CC(C(=O)N2CCN(CCc3ccccc3)CC2)C(C(=O)O)C1 (stereo unspecified) do in these assays?
LDHA block: -1

Results for COc1ccc(Br)cc1CNC(=O)c1cc2ccccn2n1 ?
LDHA block: -3; TDP1 cell noCPT: inconclusive; TDP1 cell CPT: 16µM*

What do the screens show for `CCN(CC)c1ccc([N+](=O)[O-])cc1C(=O)N1CCOCC1`?
RORg inh: 25%; IL-1B inflam inh: -2; LDHA block: -12; VP16 counter: -15%[10 µM]; TDP1 cell noCPT: -6%; TDP1 cell CPT: 2%

How did OCCCCCNc1ncnc2ccccc12 do in these assays?
RORg inh: inconclusive; IL-1B inflam inh: 46; LDHA block: -2; VP16 counter: inconclusive; TDP1 cell noCPT: 7.3µM*; TDP1 cell CPT: 8.2µM*

How did COc1ccc(-c2ccc(C3C(C#N)=C(N)Oc4n[nH]c(C)c43)o2)cc1 (stereo unspecified) do in these assays?
RORg inh: inconclusive; IL-1B inflam inh: -3; LDHA block: -2; VP16 counter: -25%; TDP1 cell noCPT: 21µM*; TDP1 cell CPT: 21µM*

What do the screens show for `CC(=C/c1ccccc1)/C=N/NC(=O)c1cccs1`?
RORg inh: -17%; LDHA block: -6; VP16 counter: -10%; TDP1 cell noCPT: 5.2µM*; TDP1 cell CPT: -13%

Results for COc1ccc(CNC(=O)C(C)n2nc(C)c3sc4ccccc4c3c2=O)cc1OC (stereo unspecified) ?
LDHA block: 0; TDP1 cell noCPT: 6.5µM*; TDP1 cell CPT: 6.5µM*

Results for CCNc1nc(N)c(C(=O)c2ccc(Cl)cc2)s1 ?
LDHA block: 2

Results for CCCCc1nn2cc(-c3cccc(Br)c3)nc2s1 ?
LDHA block: -2
